Shiga toxin inh: A qHTS for Small Molecule Inhibitors of Shiga Toxin. 290,000 compounds, 9.2% hits. AID 2315, 2010. Vero cells, Shiga toxin protein synthesis inhibition reporter. inhibition, % at 38.7 µM; in the data active = inhibition mostly above about 28%, no sharp cut-off; inactive = mostly below about 43%; also: 0% is about no effect
Cycloheximide cs: Cycloheximide Counterscreen for Small Molecule Inhibitors of Shiga Toxin; cell reporter, cycloheximide protein synthesis inhibition counterscreen; 300,000 compounds, 12% hits; max response, %; in the data active = max response mostly above about 13%, no sharp cut-off; inactive = mostly below about 14%; also: read at 38.3 µM for the half of the compounds with a filed dose; 0% is about no effect
Sm TGR block: qHTS Assay for the Inhibitors of Schistosoma Mansoni Peroxiredoxins | Schistosoma mansoni thioredoxin glutathione reductase (TGR), Q962Y6 | purified TGR, DTNB reduction, TNB absorbance 405 nm | Potency, µM (series often up to 114 µM), for the others: top-dose activity change, negative = inhibition, most hits filed as inhibitors | 360,000 compounds, 3% hits | AID 485364, 2010; active = well fitted inhibition curve with a large enough effect; inconclusive = small, poorly fitted or top-dose-only effect; inactive = no such curve, though single readings can be large or run the other way; also: potency is read from the fitted curve at half-maximal effect; % is scaled to controls: 0 for no effect and ±100 for the full control effect; nearly all actives have a fitted effect of over 60% in size
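TGR 20 nM + NADPH 100 uM (dispensed conc.), cpd preinc 15 min RT; start with NADPH (500 uM addition) then DTNB (15 mM addition). Kinetic TNB absorbance, 405 nm filter. Four-parameter Hill fit across titration.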
FMDV antiviral: High Throughput Screening for Foot and Mouth Disease Virus Antivirals | FMDV antiviral cell-based qHTS | Potency, µM (highest dose often 57.9 µM), without a hit: at the top dose activity change, negative = inhibition, usual class: inhibitors | 410,000 compounds, 1.2% hits | AID 1159524, 2015; calls by dose curve; tested in HEK293T cells; also: read-out not given here; potency is read from the fitted curve at half-maximal effect; % is scaled to controls: 0 for no effect and ±100 for the full control effect; nearly all actives have a fitted effect of over 45% in size
Active calls of the source: *; ? = inconclusive; . = no result shown; + = active, no number. The list is not random: actives were taken first. Their share in the collection is about 12%.

SMILES | Shiga toxin inh | Cycloheximide cs | Sm TGR block | FMDV antiviral
Cn1ccnc1SCC(=O)Nc1nc2ccccc2s1 | 72* | 34* | . | 69%
CCCOc1ccc(-c2nc(N3CCN(C)CC3)c3ccccc3n2)cc1 | 61* | 33* | 2% | 20%
Cc1ccc2nc(SC(C)C(=O)N3CCCC3)[nH]c2c1 (stereo not given) | 57* | 25* | -3% | 46%
COc1cc(-c2nnc(SCC(=O)NCc3ccccc3Cl)o2)cc(OC)c1OC | . | . | 0% | ?
O=c1[nH]c(CSc2nc3ccccc3s2)nc2ccccc12 | 52* | 30* | 2% | 16%
CSc1ncccc1C(=O)N1CCOc2ccc(C(C)(O)CCn3cccn3)cc2C1 (stereo not given) | . | . | . | -2%
CNc1c(N)c(=O)oc2ccccc12 | 18 | 7 | -5% | 5%
Cc1ccc(C2=Nc3cccnc3C(c3ccccc3)=NN2)cc1 | 79* | 49* | 0% | 57%
Cc1ccnc(NC(=O)CNC(=O)c2cccs2)c1 | . | . | 2% | 4%
O=C(OCC1CCCO1)c1ccc2c(c1)N(Cc1ccccc1)C(=O)c1ccccc1S2(=O)=O (stereo not given) | . | . | 7% | -1%
Cc1cc(NC(=O)c2oc3c(c2C)-c2[nH]ncc2CC3)ccc1Br | . | . | 1% | 5%
COC(=O)c1sc(NC(=S)NC(=O)c2ccccc2Cl)nc1C | 65* | 40* | -6% | 45%
COc1ccc(-c2cn3c(n2)sc2cc(C(=O)NCc4ccccc4)ccc23)cc1 | . | . | -2% | -14%
O=S1(=O)c2ccccc2N(Cc2cccc(Cl)c2)c2ccccc21 | . | . | 1% | ?
O=S1(=O)c2ccccc2N(Cc2cccc(C(F)(F)F)c2)c2ccccc21 | . | . | -1% | ?
O=C(C[n+]1cccc(CO)c1)Nc1nc2ccccc2s1 | 41 | 34* | 0% | 0%
COc1ccc2[nH]c(N=Nc3ccccc3C)c(O)c2c1 | + | 16 | -3% | 10%
CCc1nnc(SCC(=O)N(C)c2ccccc2)c2cc3sccc3n12 | . | . | 1% | ?
Cc1ccc(NC(=S)N/C(=N/S(=O)(=O)c2ccccc2)c2ccccc2)cc1 | 90* | 49* | ? | 23%
CCOc1ccccc1NC(=O)COc1ccc2c(c1)OCO2 | 59* | 22 | 0% | 33%
COCC(C)NC(=O)c1oc2c(c1C)C1(CCC2)SCCS1 (stereo not given) | 25 | 8 | 1% | 10%
COc1ccc(CC(=O)Nc2ccc(C(=O)Nc3ccccc3C(=O)O)cc2)cc1OC | -16 | 23* | 9% | -4%
COc1ccc(C(=O)/C=C/N(C)C)cc1OC | 2 | -4 | 5% | 4%
CCN(CC)c1ccc(NC(=O)C2CC3CCC2C3)cc1 (stereo not given) | 107* | 51* | -27% | 32%
COc1ccc(N2CCN(C(=O)C3CCN(S(=O)(=O)c4cccc5nonc45)CC3)CC2)cc1 | . | . | -12% | 0%
SMILES | Shiga toxin inh | Cycloheximide cs | Sm TGR block | FMDV antiviral
COc1ccc(Cn2ccc3nc(C)c(C(=O)N4CCN(c5ccccc5OC)CC4)cc3c2=O)cc1 | . | . | 0% | ?
Cc1ccccc1Nc1nc(-c2sc(NC(=O)c3ccc([N+](=O)[O-])cc3)nc2C)cs1 | 39 | 16* | 2% | .
COCCN(CCOC)Cc1c(O)ccc2c1O/C(=C\c1ccco1)C2=O | 3 | -1 | 3.5µM* | -2%
COc1ccc(-c2noc(C3CCCN(C(=O)c4c(F)cccc4F)C3)n2)cc1OC (stereo not given) | . | 12 | -2% | 10%
O=C(Cn1c(=O)n(-c2ccccc2)c(=O)c2sc3ccccc3c21)NC1CCCC1 | . | . | 23% | -19%
COc1cccc(NC(=O)Nc2ccc(C)c(Cl)c2)c1 | 78* | 45* | 14% | 39%
CCC(=O)N1CCc2cc(Br)cc(S(=O)(=O)N3CCCC(C(=O)Nc4ccc(C(C)C)cc4)C3)c21 (stereo not given) | . | . | -4% | -17%
COc1cc(CNc2ccc3[nH]c(=O)[nH]c3c2)cc(Br)c1OCC(=O)NC(C)(C)C | 6 | 3 | 13µM* | ?
COC(=O)C1CCN(Cc2ccc3c(c2)CN(C(=O)c2sc(C)nc2C)CCO3)CC1 | . | . | . | -8%
Cc1cc(C)nc(N/N=C/c2cccc3ccccc23)n1 | 15 | 47* | -13% | 19%
CCN(CC)C(=O)Cc1c(OC)ccc2cc(Br)ccc12 | -5 | 0 | 4% | -16%
COc1ccc(-c2nn(-c3ccccc3)cc2CNC(=O)c2cccc([N+](=O)[O-])c2)cc1 | 12 | 15* | 7% | 4%
CC(=O)Nc1ccc(Br)c2ccccc12 | -15 | -2 | -4% | -18%
Cc1noc(C(=O)Nc2ccc(C#N)cc2)c1Cl | 34 | -1 | 18% | 0%
CCCCNc1c2c3c(cccc3n(C)c1=O)C(=O)c1ccccc1-2 | -8 | -4 | 7% | 32µM*
CC(C)c1ccc(NC(=O)C(c2ccc3c(c2)OCO3)N2CCN(C(=O)c3ccco3)CC2)cc1 (stereo not given) | 7 | 14 | 0% | -18%
O=[N+]([O-])c1cc(Br)c(Nc2ccccc2)c([N+](=O)[O-])c1 | 22 | 16 | 11µM* | ?
Cc1ccc(Nc2ncccc2C(N)=O)cc1[N+](=O)[O-] | 50* | 39* | 4% | 11%
COc1cc2c(c(OC)c1OC)-c1c(cc3c(c1OC)OCO3)CC(C)C(C)(O)C2OC(=O)c1ccccc1 (stereo not given) | 19 | -4 | . | .
Clc1ccc2nc(SCc3nnc(-c4ccccc4)o3)[nH]c2c1 | 9 | -3 | -26% | -17%
c1ccc(-c2cc3nccc(-c4ccccn4)n3n2)cc1 | 94* | 45* | 9% | 13%
CC1CCN(S(=O)(=O)c2ccc3c(c2)CCN3C(=O)Nc2ccccc2Br)CC1 | . | . | 16% | -18%
COc1ccc(-n2c(=O)c3ccc(C(=O)NCc4ccc(C)cc4)cc3n(CC(=O)Nc3ccc(C)cc3)c2=O)cc1 | . | . | 1% | -26%
CCOc1ccc(N(CC)C(=O)c2cc3c(s2)-c2ccc(Cl)cc2SC3)cc1 | . | . | 3% | -21%
C/C(=N\Nc1nc(N)cc(Cl)n1)c1cccc([N+](=O)[O-])c1 | 75* | 37* | 4% | 32%
SMILES | Shiga toxin inh | Cycloheximide cs | Sm TGR block | FMDV antiviral
CCN(CC)S(=O)(=O)c1ccc(-c2cn3cc(Cl)ccc3n2)cc1 | 20 | 19 | 2% | 25%
O=C1CC(c2ccc3c(c2)OCCO3)Oc2ccc([N+](=O)[O-])cc21 (stereo not given) | 88* | 46* | 89µM* | ?
O=C(Cn1nnc2ccccc21)C1CC1 | -8 | -2 | 11% | -13%
CC(C)C(=O)NC(=S)NCC(=O)c1ccccc1 | 26 | 29* | 1% | 23%
CSc1ccc(/C=C(\C#N)C(=O)NC2CCCCC2)cc1 | -4 | 1 | 4% | 4%
CCOc1ccccc1NC(=O)c1c(NC(=O)C(C)Oc2ccc(Cl)cc2)sc2c1CCCCC2 (stereo not given) | . | . | -2% | 0%
c1ccc(N=P(N2CCOCC2)(N2CCOCC2)N2CCOCC2)cc1 | -7 | -2 | 0% | -23%
Cc1c(C(=S)Nc2ccccc2)cnn1-c1ccc([N+](=O)[O-])cc1 | -7 | -5 | -9% | -29%
CC(=O)c1ccc(F)c(-c2cc(C)cc3c2OC(CNC(=O)C2CCCCN2C)C3)c1 (stereo not given) | . | . | . | -14%
Cc1cccc(NC(=O)[C@H](NC(=O)[C@@H]2Cc3ccccc3CN2)c2ccccc2)c1 | 17 | 26* | -2% | 19%
O=C(Oc1ccc(C(=S)N2CCC(O)CC2)cc1)c1ccc(Cl)cc1 | 35 | 37* | -18% | 12%
Nc1c2c(nc3ccccc13)CCN(Cc1ccccc1)C2 | 5 | 15* | 2% | 20%
